Reference: PubChem BioAssay (Tox21)
Records with an inconclusive call do not appear. The source made the active and inactive calls. Unless noted, calls come from the whole dose curve; as a rule, active = well fitted curve in the direction sought with a large enough effect in the repeat runs; inconclusive = weak or mixed curves; inactive = no such curve, though single readings can be large; an effect the other way counts as inactive or inconclusive.

Legend:
[1] = qHTS assay for small molecules that induce genotoxicity in human embryonic kidney cells expressing luciferase-tagged ATAD5 (AID 651632); note: nearly all actives have a fitted effect of over 15% in size
How it was run: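 HEK293T cells carrying luciferase-tagged ATAD5 were given compound or DMSO vehicle and incubated 16 hr at 37C, 5% CO2. Luciferase activity was read after 30 min at room temperature with Amplite; a rise signals genotoxic stress.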

[2] = qHTS assay for small molecule agonists of the p53 signaling pathway - cell viability (AID 651633; calls by dose curve;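 note: p53RE-bla HCT reporter cells with a stable beta-lactamase p53 reporter; series mostly up to about 83 µM; nearly all actives have a fitted effect of over 30% in size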)
How it was run: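 p53RE-bla cells were treated with compound for 16 hours at 37 C. Cytotoxicity was then measured as CellTiter-Glo luminescence after 30 min at room temperature.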

[3] = qHTS assay for small molecules that induce genotoxicity in human embryonic kidney cells expressing luciferase-tagged ATAD5 - cell viability (AID 651634; calls by dose curve; note: nearly all actives have a fitted effect of over 25% in size)
How it was run: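 HEK293T cells carrying luciferase-tagged ATAD5, 2,000 cells/well, exposed to compound for 15.5 hr at 37C. Viability read as live-cell protease activity by CellTiter-Fluor fluorescence after 30 min at 37C.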

[4] = qHTS assay for small molecule disruptors of the mitochondrial membrane potential - cell viability (AID 720634; calls by dose curve;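 note: human HepG2 liver cancer cells; series mostly up to about 83 µM; nearly all actives have a fitted effect of over 20% in size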)
How it was run: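 HepG2 cells, 2,000 per well, attached overnight, then treated 1 hr at 37 C, 5% CO2. Viability read as ATP by CellTiter-Glo luminescence after 30 min at room temperature. Read in the same wells as the m-MPI membrane-potential dye assay.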

[5] = qHTS assay to test for compound auto fluorescence at 590 nm (red) in HepG2 cells (AID 720674)
How it was run: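 Seeding: 2,000 HepG2 cells/well, MEM/10% FBS, overnight 37 C. Dosing: compound vs DMSO. Incubation: 1 hr, 37 C, 5% CO2. Read: fluorescence 540 ex/590 em, Rose Bengal sodium as red reference.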

[6] = qHTS assay to test for compound auto fluorescence at 535 nm (green) in HepG2 cells (AID 720675)
[7] = qHTS assay to test for compound auto fluorescence at 460 nm (blue) in HEK293 cells (AID 720678)
How it was run: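 Blue read-out at excitation 405 nm and emission 460 nm follows overnight compound exposure of HEK293 cells at 37C in 5% CO2. Activity is given as auto fluorescence equivalency to triamterene.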

[8] = qHTS assay to test for compound auto fluorescence at 590 nm (red) in HEK293 cells (AID 720679)
How it was run: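 Red channel, Ex/Em 540/590nm; signal expressed as equivalency to Rose Bengal sodium. HEK293, 2,000 cells/well, 10% dialyzed FBS; 23 nL compound pinned after 4-5 hr attachment; overnight 37C/5% CO2 before reading.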

[9] = qHTS assay for small molecule disruptors of the mitochondrial membrane potential (AID 720635)
How it was run: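 HepG2 cells exposed to compound 1 hr at 37C, then Mito-MPS dye 30 min. Ratio read of aggregate (540/590 nm) versus monomer (490/535 nm) fluorescence.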
% is set by controls: 0 for no effect and ±100 for the full control effect.

CC(=O)N(CC(O)CO)c1c(I)c(C(=O)NCC(O)CO)c(I)c(C(=O)NCC(O)CO)c1I (stereo not drawn)
inactive: outcome [1] | outcome [2] | Potency [3] | outcome [4] | outcome [5] | outcome [6] | outcome [7] | outcome [8]

CC(C)CCCCCCOC(=O)C1CCCCC1C(=O)OCCCCCCC(C)C (stereo not drawn)
inactive: outcome [1] | outcome [2] | Potency [3] | outcome [4] | outcome [6] | outcome [7] | outcome [8]

CC(=O)Nc1ncc([N+](=O)[O-])s1
inactive: outcome [1] | outcome [2] | Potency [3] | outcome [4] | outcome [5] | outcome [6] | outcome [7] | outcome [8]

C[CH2][Ge]([Cl])([CH2]C)[CH2]C
inactive: outcome [1] | outcome [2] | Potency [3] | outcome [4] | outcome [5] | outcome [6] | outcome [7] | outcome [8]

Cc1ccccc1C
inactive: outcome [1] | outcome [2] | Potency [3] | outcome [4] | outcome [6] | outcome [7] | outcome [8]

O=P(O)(O)OCC(O)CO (stereo not drawn)
inactive: outcome [1] | outcome [2] | Potency [3] | outcome [5] | outcome [6] | outcome [7] | outcome [8]

CC(C)SCc1ccco1
inactive: outcome [1] | outcome [2] | Potency [3] | outcome [5] | outcome [6] | outcome [7] | outcome [8]

Cc1oc(=O)oc1CN1CCN(c2cc3c(cc2F)c(=O)c(C(=O)O)c2n3C(C)S2)CC1 (stereo not drawn)
inactive: outcome [1] | outcome [2] | Potency [3] | outcome [4] | outcome [5] | outcome [6] | outcome [7] | outcome [8]

COc1ccc(/C=N/NC(=O)c2ccncc2)cc1OC
inactive: outcome [1] | outcome [2] | Potency [3] | Potency [9] | outcome [5] | outcome [6] | outcome [7] | outcome [8]

Cc1ccccc1N1CCN(CCc2nnc3n2CCCC3)CC1
inactive: outcome [1] | outcome [2] | Potency [3] | outcome [4] | outcome [5] | outcome [6] | outcome [7] | outcome [8]

CCc1nccnc1C
inactive: outcome [1] | outcome [2] | Potency [3] | outcome [4] | outcome [6] | outcome [7] | outcome [8]

COc1ccc(OC)c(NC(=O)CC(C)=O)c1
inactive: outcome [1] | outcome [2] | Potency [3] | outcome [4] | outcome [6] | outcome [7] | outcome [8]

COc1cccc2sc(N)nc12
inactive: outcome [1] | outcome [2] | Potency [3] | outcome [5] | outcome [6] | outcome [7] | outcome [8]

Nc1ccc(/C=C/c2ccc(N)cc2S(=O)(=O)O)c(S(=O)(=O)O)c1
inactive: outcome [2] | outcome [4] | Potency [9] | outcome [6] | outcome [7] | outcome [8]

CCCCCCCCCCCCCC(=O)OC
inactive: outcome [1] | Potency [3] | outcome [5] | outcome [6] | outcome [7] | outcome [8]

COc1ccc(N=Nc2cc(C)c(N=Nc3ccc(S(=O)(=O)O)cc3)cc2OC)cc1
inactive: outcome [1] | outcome [4] | outcome [5] | outcome [6] | outcome [7] | outcome [8]

CO/N=C(/C(=O)N[C@@H]1C(=O)N2C(C(=O)O)=C(Cn3nnc(C)n3)CS[C@H]12)c1csc(N)n1
inactive: outcome [1] | Potency [3] | outcome [4] | Potency [9] | outcome [5] | outcome [6] | outcome [7] | outcome [8]

O=CO
inactive: activity change, negative = cytotoxicity [2] 17.2% [at 8.08 µM] | activity change, negative = cytotoxicity [4] 10.1% [at 8.08 µM] | fluorescence, relative to Rose Bengal [5] 0.134% [at 9.17 µM] | fluorescence, % of fluorescein control [6] -0.0157% [at 9.17 µM] | fluorescence, % of triamterene [7] 0.001% [at 9.17 µM] | fluorescence, % of fluorescent control [8] 0.473% [at 9.17 µM]

Cn1c(=O)c2c(ncn2CC2OCCO2)n(C)c1=O
inactive: outcome [1] | Potency [3] | outcome [5] | outcome [6] | outcome [7] | outcome [8]

CCCOC(=O)CCCCC(=O)OCCC
inactive: outcome [1] | outcome [2] | outcome [4] | outcome [6] | outcome [7] | outcome [8]

Cc1nc2ccccc2c(=O)o1
inactive: outcome [1] | outcome [2] | outcome [4] | outcome [6] | outcome [7] | outcome [8]

C=CCOCC(O)CCl (stereo not drawn)
inactive: outcome [1] | outcome [2] | outcome [4] | outcome [5] | outcome [6] | outcome [7] | outcome [8]

Nc1cc(Cl)cc(S(=O)(=O)O)c1O
inactive: outcome [1] | Potency [3] | outcome [4] | outcome [5] | outcome [6] | outcome [7] | outcome [8]

CC(=O)c1ccc(OCC(=O)N2CCCCC2)cc1
inactive: outcome [1] | outcome [2] | Potency [9] | outcome [5] | outcome [6] | outcome [7] | outcome [8]
